Measurements reported in the supplement of paper PMC11417369.
Whole data set: some 25,000 sequences, median “ln(normalized median fluorescence intensity)” near 9.3, cut for the highest 2% near 10. For the sample, the highest values were picked, then their nearest neighbours and some sequences at random.

The sequences below were run on PF3D7_0420300 AP2 domain 1 (GST-tagged) (assay: gcPBM binding intensity (ln(normalized median fluorescence intensity)); higher = stronger DNA binding).
Summary of the method: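 DNA-binding domains from P. falciparum, fused to GST and produced in E. coli, were put on an Agilent 4 × 180k double-stranded probe array for 1 h in 1× PBS holding 1% milk, 0.2 mg/ml BSA, 0.5% salmon testes DNA and 0.03% Triton X-100. Probes were primer-extended, 36 bp long and drawn from intergenic genomic regions, with negative controls included. After Alexa488 anti-GST antibody detection and a 488 nm scan, binding intensity was set as the highest Masliner-normalised natural-log median intensity across replicate spots of either probe orientation.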

Sequence	gcPBM binding intensity (ln)
CATATATAGATATATACACACATACATACATACATA [CACACA_site7748]	9.59
TTACACATATATATAAATATATATAAATATATATAT [CACACA_negctrl_site150]	9.08
GAGAAATGGGGACACACACACATATTATAGATATAT [CACACA_site6829]	10.1
TATATATATATATAAACACACATAAATATAAATATA [CACACA_site1121]	9.6
CACACTAAAAGACACACACACACACGCATATAAATA [CACACA_site7874]	10.2
CTCAACAAAATATGAGTGCATTGTTATTACATATAT	9.32
AATGTGTATATATATACACACACATATATATATTTT [CACACA_site8596]	9.75
AAAAATTCAATAGGACGTACTAAAACATTCATTAAT [XGTACX_site1712]	9.34
TACAGATATTATTGCACACATATAAAATACCCCCAA [CACACA_site6014]	9.89
TAAAAAAAAAAAAAAACACACATATAAATATTTATA [CACACA_site6702]	9.45
CATATACATACACATACACACATACACCCATACACA [CACACA_site8514]	9.77
TTAATACCCAGACACACACACACAAAATAAAATACA [CACACA_site7968]	10.1
AAAATACAGAAACACACACACACACCCATATATATA [CACACA_site3559]	10.3
CCCACAGACGGACACACACACACATATATATATATA [CACACA_site4352]	10.1
TTGCTTATTAAATGGGGTACATTATATATATATATA [XGTACX_site2515]	9.49
TATATTTATTTATATACACACACTTGTATAAAAAAT [CACACA_site2036]	9.4
AAAAAAAATTCGTGTGTGCGCATATATAATATATAA	9.6
CATACATACATACATACACACATACAGATATATATA [CACACA_site4890]	9.84
TTTTTATGTAGAATTTTTTTATTTTTTCAAAATGGA [CACACA_negctrl_site166]	8.69
TGGTAATACCCATACACACACACATACCCATATATA [CACACA_site5509]	10.1
AAAAAAAAAAATATCACACACACATAAATATAAACA [CACACA_site7138]	10.1
GTTCATAAATTAAACACACACACACGGCTGGATACC [CACACA_site7545]	10.1
ACAGAAAAAAGACACACACACATAATATACATACAT [CACACA_site6991]	10.2

Sequence	gcPBM binding intensity (ln)
CATATAAAAGGACACACACACACATATATATATATA [CACACA_site4674]	10
AATATGAACAGACACACACACACAAAAAAAAAAAAA [CACACA_site2012]	10
ATATGTAGAATAAAAAAAAAAAAAAAAAAAAAAAAT [CACACA_negctrl_site621]	9.39
TACATATAAAAGTACACACACACACCCATATATATA [CACACA_site941]	10.2
TCATAGTATAGACACACACACACACGCATATAAATA [CACACA_site6915]	10.2
AATATATACATATATACACACACATATATATATATA [CACACA_site8907]	9.75
TAATAATCCACAAGCACACACACACCCATATATATA [CACACA_site1267]	10
TACCAAAAGAAACACACACACAAAATATATAAATAT [CACACA_site1869]	10.2
TAAATATATAAATACACACAAACATACATATATATA [CACACA_site4050]	9.88
ATATATACATATAACACACACATATATATATATATA [CACACA_site2575]	9.56
ATATTACGCACAAAAAAAAAAAAAAAAAAAAAAAAA [CACACA_negctrl_site941]	8.77
AACAAAATAAAACACACACACAAATGTACATATATA [CACACA_site2424]	10.2
TTTTTGCAAAAAGAAATAATTTTATTTTAGTTCGGA [CACACA_negctrl_site1718]	8.78
AATTATCAGGAATGATGTACTGAAATAAAAAAAAAA [XGTACX_site3280]	9.11
AAAAGAGAAATGGGCACACACACACCCATTATATAT [CACACA_site1530]	9.88
CTCTTGTCATTTTGCACACACACATGTATAGGTTAT [CACACA_site3057]	10.2
TCATTCATATGTTACACACACACACGCACATAAAAA [CACACA_site7514]	10.3
AATATATAAATATATACACACAAAAACATATATATA [CACACA_site1318]	9.8
ACTTGTAAGAAACACACACACACACCCATATATATA [CACACA_site796]	10.4
ATACTAAATGAACACACACACATATATATATATAAT [CACACA_site4232]	10.1
CACAGACACGGACACACACACACACCCAGACACATA [CACACA_site4357]	10.2
AATACATACACAAATACACACACAAATACATACACA [CACACA_site8134]	10.1
TATACATACACATACACACATACACCCATACACATA [CACACA_site1746]	9.93

Sequence	gcPBM binding intensity (ln)
TATATATATAATATTGCACACAAAATTAAAAGTAAA [CACACA_site7889]	9.47
CGAACAAACAAATAAACACACAAAAAAAAATATATA [CACACA_site1825]	9.61
ATACATATATTAGGATGTACGTTTATTTTAGTTATT [XGTACX_site7169]	9.47
AATGGAAAAATAGGCACACACACATATATACATATA [CACACA_site1298]	10.2
CATACACCCATACATACACACATACATATATATATA [CACACA_site8591]	9.7
ATAAATTAAAAACACACACACATCTGGATACCCCTA [CACACA_site5780]	10.1
ACATCAAGCGGACACACACACACACCGACAGACACA [CACACA_site4361]	10.2
AAAAAAAAAAAAAACACACATACACGCCCACCCATA [CACACA_site3391]	10.2
CTATTTCATAAACACACACACACAAACAAACATATA [CACACA_site8234]	10.4
AAAAGGTATGTTATACATAGATATGCACATATATGT [TGCATGCA_negctrl_site96]	9.29
TATACACGCGGACACACACACACACGCAAAAAAAAA [CACACA_site6377]	10.1
ATGTATATGCAAACATGTACATATATAAACATATAT [XGTACX_site4159]	9.16
AGAAAGAAAGAATACACACACACATATATATATATC [CACACA_site3744]	10.4
TATACACCCGGACACACACACATATATATATATATA [CACACA_site5030]	9.94
TGTGGGAATAACCACACACACACACCCATATATATA [CACACA_site5876]	10.1
TATATATTGCCCTTCACACACACACCGATATATATA [CACACA_site5390]	10.2
TATAAATAAATTTATACACACACACCCATATATATA [CACACA_site8183]	10
ATAAATACTAAAAATGAAATATAGAAAATAGCAATA [CACACA_negctrl_site501]	9.61
TGAATTCGTCAAAAGCGTACATATAATATCTTCTTG [XGTACX_site8842]	9.19
CAAGAAAAGAAACACACACACATATATATATATATA [CACACA_site3881]	9.87
TATATACACCCACATACACACAAATAAAAAAACACC [CACACA_site3414]	9.98
GTTAATCACCATGTGGTGCATATAAGGGCATATTAT [GTGCAC_site9748]	9.22
TGTATTAACAAAAAGGTGCGGATATATATAAAAAAT [GTGCAC_site9473]	9.61

Sequence	gcPBM binding intensity (ln)
CATATAAGACAAAAGGTGCAATTTTAATGCTTTTAT [GTGCAC_site9432]	9.31
TTTTTATTTTTTTACAGTACATAAAATAAATAAATA [XGTACX_site6596]	8.84
ATCATATGTATGCATACACACAAAAAGTTATTTATA [CACACA_site6325]	9.37
ATTAAATACATTAACACACACACAAATATATACATA [CACACA_site2881]	10.1
TAAAAAAAAAAAAATACACACACACCGATATATATA [CACACA_site8498]	10.2
ATATATATGTATAATCGTACAGTTAACGTATTCTTA [XGTACX_site5649]	9.26
TATATAAATGGACACACACACACCTTATAATTATTA [CACACA_site6093]	10.2
TATACAGATAAATACACACACACATATATATATATA [CACACA_site4845]	10
TACAAACAGACATATACACACAAAAAAAAAATAAAA [CACACA_site2562]	9.91
AAACTTGACGGACACACACACACATATATAAAAAAA [CACACA_site4577]	10
ATAATATATATATAAACACACAAAAAAAATTATATA [CACACA_site1534]	9.74
CACACGCACGAACACACACACATATAAATATAAATA [CACACA_site6299]	9.92
TGATATTTTTCCATAGTGCAAAATATAGTAATGTAT	9.11
ATACATATATATAGGTGTACATATAATATATATATA [XGTACX_site2228]	9.35
TATATATTATATAAATAAATAAATATATATATTTAT [TGCATGCA_negctrl_site270]	8.94
AATATGTCTTAAAAAAGTACATAAATTTTAACTTCA [XGTACX_site6670]	8.84
TATATATATATATACACACACACACCGATATATATA [CACACA_site8813]	10.2
ATGATCATAAAACACACACACAAAAAAAAAAAAAAA [CACACA_site1805]	9.51
TTAGATATAAAAGCATGTACTTGTATAAAATATATA [XGTACX_site8272]	9.16
CACAGACACCCATACACACACATACCCATATATATA [CACACA_site5023]	10
AAAAAAAAAAAAAATACACACATATATATATATATA [CACACA_site85]	9.45
TATTAATACGGACACACACACACACTAGATAAAATA [CACACA_site4295]	10.2
